Data published in the supplement of paper PMC12350171.
Counter-ions that a name gives are not always drawn.

test system: Haemophilus parainfluenzae; assay: growth AUC normalised to DMSO control (fraction of control); higher = less growth inhibition, active = hit call of the paper; details: 20 µM;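 active = AUC significantly below DMSO controls by Student t-fit with adjusted P under 0.01; inactive = not significantly reduced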
Procedure, shortened: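 Pathogens passaged twice anaerobically were inoculated at a starting OD578 of 0.01 into pre-reduced mGAM plates with drug at 20 μM and 1% DMSO, sealed with breathable membranes. Haemophilus parainfluenzae medium was supplemented with hemin and NAD. OD578 was read hourly for 24 h, with three biological replicates. Growth-curve AUC was computed by the trapezoidal rule up to the exponential-to-stationary transition and normalised to DMSO controls on the same plate.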

Compound | growth AUC normalised to DMSO control
CC(=O)OC(C)C[N+](C)(C)C (stereo unspecified) [Methacholine chloride] | 0.979 (inactive)
COc1ccc(CC2c3cc(OC)c(OC)cc3CC[N+]2(C)CCC(=O)OCCCCCOC(=O)CC[N+]2(C)CCc3cc(OC)c(OC)cc3C2Cc2ccc(OC)c(OC)c2)cc1OC (stereo unspecified) [Atracurium besylate] | 1.06 (inactive)
CN(C)CCC(c1ccc(Br)cc1)c1ccccn1 (stereo unspecified) [Brompheniramine maleate] | 1.04 (inactive)
NS(=O)(=O)c1cc2c(cc1Cl)NCNS2(=O)=O [Hydrochlorothiazide] | 0.967 (inactive)
COc1ccccc1OCC(O)CO (stereo unspecified) [Guaifenesin] | 1.04 (inactive)
OCCN1CCN(CCCN2c3ccccc3Sc3ccc(C(F)(F)F)cc32)CC1 [Fluphenazine dihydrochloride] | 0.999 (inactive)
Cc1cc2cc3c(C)cc(=O)oc3c(C)c2o1 [Trioxsalen] | 1.02 (inactive)
CN1Cc2c(N)cccc2C(c2ccccc2)C1 (stereo unspecified) [Nomifensine maleate] | 0.915 (inactive)
C[C@H]1O[C@H](O[C@H]2[C@H](O)[C@@H](O)[C@@H](O[C@@H]([C@H](O)[C@@H](O)C=O)[C@H](O)CO)O[C@@H]2CO)[C@H](O)[C@@H](O)[C@@H]1N[C@H]1C=C(CO)[C@@H](O)[C@H](O)[C@H]1O [Acarbose] | 1.02 (inactive)
CCCCCCC[N+](CC)(CC)CCCCc1ccc(Cl)cc1 [Clofilium tosylate] | 1.01 (inactive)
CCN[C@H]1CN(CCCOC)S(=O)(=O)c2sc(S(N)(=O)=O)cc21 [Brinzolamide] | 0.946 (inactive)
